# From the supplement of paper PMC6555819
# Key:
# Test in all cases: PBM binding z-score (relative to random genomic background probes); higher = stronger binding; sequences stand for … in GC…GCGATTGACAGCGTAGAATGAAGG
# [1] = test system: FXR:RXRa (NR concentration 270 nM, RXRa partner concentration 90 nM)
# Method in brief: (§1)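 Scanned fluorescence from custom Agilent 4×180K protein-binding microarrays was regression-normalized. Binding z-scores use random background probes as reference. Ligand-free nuclear receptor dimers were incubated on the arrays for 1 h and detected with antibodies against each partner (one per run).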
# [2] = test system: LXRa:RXRa (NR concentration 270 nM, RXRa partner concentration 90 nM)
# Method in brief: as §1
# [3] = test system: LXRa homodimer (NR concentration 270 nM)
# Method in brief: as §1
# [4] = test system: LXRb:RXRa (NR concentration 270 nM, RXRa partner concentration 90 nM)
# Method in brief: as §1
# [5] = test system: LXRb homodimer (NR concentration 270 nM)
# Method in brief: as §1
# [6] = test system: PPARa:RXRa (NR concentration 270 nM, RXRa partner concentration 90 nM)
# Method in brief: as §1
# [7] = test system: PPARg:RXRa (NR concentration 180 nM, RXRa partner concentration 90 nM)
# Method in brief: as §1
# [8] = test system: PPARg:RXRa 270nM:90nM, anti-RXR (NR concentration 270 nM, RXRa partner concentration 90 nM)
# Method in brief: as §1
# [9] = test system: PPARg:RXRa 30nM:10nM, anti-RXR (NR concentration 30 nM, RXRa partner concentration 10 nM)
# Method in brief: as §1
# [10] = test system: PPARg:RXRa 90nM:30nM, anti-RXR (NR concentration 90 nM, RXRa partner concentration 30 nM)
# Method in brief: as §1
# [11] = test system: PPARg:RXRa DBDmut IVT, anti-RXR (DBD mutation: RXRa K156A/R161A, NR concentration 270 nM, RXRa partner concentration 90 nM)
# Method in brief: as §1
# [12] = test system: PPARg:RXRa IVT, anti-PPARg (NR concentration 270 nM, RXRa partner concentration 90 nM)
# Method in brief: as §1
# [13] = test system: PPARg DBDmut:RXRa IVT, anti-PPARg (DBD mutation: PPARg1 K132A/R137A, NR concentration 270 nM, RXRa partner concentration 90 nM)
# Method in brief: as §1
# [14] = test system: PPARg DBDmut IVT, anti-PPARg (DBD mutation: PPARg1 K132A/R137A, NR concentration 270 nM)
# Method in brief: as §1
# [15] = test system: PPARg homodimer (NR concentration 180 nM)
# Method in brief: as §1
# [16] = test system: PXR:RXRa (NR concentration 270 nM, RXRa partner concentration 90 nM)
# Method in brief: as §1
# [17] = test system: PXR homodimer (NR concentration 270 nM)
# Method in brief: as §1
# [18] = test system: RARa:RXR (NR concentration 270 nM, RXRa partner concentration 90 nM)
# Method in brief: as §1
# [19] = test system: RARa homodimer (NR concentration 270 nM)
# Method in brief: as §1
# [20] = test system: RARb:RXRa (NR concentration 270 nM, RXRa partner concentration 90 nM)
# Method in brief: as §1
Sequence,PBM binding z-score [1],PBM binding z-score [2],PBM binding z-score [3],PBM binding z-score [4],PBM binding z-score [5],PBM binding z-score [6],PBM binding z-score [7],PBM binding z-score [8],PBM binding z-score [9],PBM binding z-score [10],PBM binding z-score [11],PBM binding z-score [12],PBM binding z-score [13],PBM binding z-score [14],PBM binding z-score [15],PBM binding z-score [16],PBM binding z-score [17],PBM binding z-score [18],PBM binding z-score [19],PBM binding z-score [20]
TCTCGGAGGACACTAAGGTCAGAGCTTTCCAGAG,1.87,1.63,0.625,1.5,-0.615,2.32,0.459,1.84,2.1,1.81,1.61,1.22,-0.543,-1.32,1.72,3.24,6.61,2.71,-0.0898,3.32
CTAACGAGGGCATGAGTTGATAGCAAATGCCGAT,0.543,0.409,-0.604,0.119,-0.182,1.54,1.71,2.02,0.704,1.51,3.84,2.56,0.128,0.129,0.262,0.639,0.123,0.588,0.359,2.01
CCGACTGGGGTAAGGTTACCATAACGCACAGCCA,0.62,1.11,-0.0991,1.31,-0.565,2.14,2.11,2.5,0.595,1.71,1.25,2.26,-0.489,-1.25,0.783,0.899,-0.126,1.55,0.484,1.3
CAAACTAGGTCAAGGTCAAGGTCGGTTTGTGCCA,6.47,5.41,3.72,4.28,0.954,6,9.57,7.87,6.34,8.36,8.6,8.73,2.59,1.56,5.52,5.33,2.34,5.61,2.92,5.2
TCATATAGGTAAACTGGTGAAAGTCCGTAAGTTA,0.534,0.478,0.129,0.808,-0.0343,1.05,0.842,2.31,3.92,3.07,3.83,2.69,1.43,1.35,0.515,0.463,0.739,0.446,1.61,0.361
TCGAGTGGGTTAGTCGGGGCATTCAGCCAACATA,0.26,0.197,0.0739,0.985,-0.295,0.659,-0.439,0.869,0.979,0.719,1.67,1.4,0.134,-0.527,0.359,0.291,0.241,0.255,0.0202,0.514
